From PubChem BioAssay (NCI)
The panel holds about 79,000 compounds, 15% with a hit somewhere; the sample as a whole holds those more often. Values without a mark were called inactive. Calls of active or inactive are those of the source. No stated cut-off is given here; in the data, active means growth inhibition above about 70%; inactive means the rest.

Assay: NCI Yeast Anticancer Drug Screen. Data for the rad18 strain (AID 177)
Conditions: S. cerevisiae rad18 mutant growth inhibition, active compounds read high
Procedure: Growth inhibition of yeast strains with defined genetic alterations is measured as a screen for potential anti-cancer activity. Selected strains with alterations in DNA damage repair or cell cycle control were exposed to compounds and growth inhibition was measured relative to vehicle treated controls. The strain used in this assay is rad18

Structure (SMILES): O=C1C=CC(=O)N1c1ccc(Br)cc1Cl
- growth inhibition (at 1.2 µM): 85% (active)
- growth inhibition (at 3.7 µM): 99% (active)
- growth inhibition (at 11.0 µM): 99% (active)
- growth inhibition (at 33.0 µM): 93% (active)
- growth inhibition (at 100.0 µM): 99% (active)

Structure (SMILES): CCCC(=O)OC(OC(=O)CCC)c1ccc([N+](=O)[O-])o1
- growth inhibition (at 1.2 µM): 1%
- growth inhibition (at 3.7 µM): 14%
- growth inhibition (at 11.0 µM): 42%
- growth inhibition (at 33.0 µM): 85% (active)
- growth inhibition (at 100.0 µM): 94% (active)

Structure (SMILES): CSc1ccc2c(c1)C(N1CCN(C)CC1)Cc1ccccc1S2 (stereo not given)
- growth inhibition (at 1.2 µM): -44%
- growth inhibition (at 3.7 µM): -72%
- growth inhibition (at 11.0 µM): -44%
- growth inhibition (at 33.0 µM): 75% (active)
- growth inhibition (at 100.0 µM): 98% (active)

Structure (SMILES): O=C1c2ccccc2C(=O)C1C(c1ccc(F)cc1)C1C(=O)c2ccccc2C1=O
- growth inhibition (at 1.2 µM): -2%
- growth inhibition (at 3.7 µM): -7%
- growth inhibition (at 11.0 µM): 1%
- growth inhibition (at 33.0 µM): 26%
- growth inhibition (at 100.0 µM): 88% (active)

Structure (SMILES): CN1CCN(c2ccc3nc(-c4ccc5nc(-c6ccc(O)cc6)[nH]c5c4)[nH]c3c2)CC1
- growth inhibition (at 1.2 µM): -12%
- growth inhibition (at 3.7 µM): -29%
- growth inhibition (at 11.0 µM): 97% (active)
- growth inhibition (at 33.0 µM): 97% (active)
- growth inhibition (at 100.0 µM): 97% (active)

Structure (SMILES): CCC(C)C(=O)OCC(=O)c1ccc(-c2ccccc2)cc1 (stereo not given)
- growth inhibition (at 1.2 µM): -1%
- growth inhibition (at 3.7 µM): 2%
- growth inhibition (at 11.0 µM): 1%
- growth inhibition (at 33.0 µM): -1%
- growth inhibition (at 100.0 µM): -5%

Structure (SMILES): CCOC(=O)C1=C(C)NC(C)=C(C(=O)OCC)C1c1cccc([N+](=O)[O-])c1
- growth inhibition (at 1.2 µM): 5%
- growth inhibition (at 3.7 µM): 32%
- growth inhibition (at 11.0 µM): 33%
- growth inhibition (at 33.0 µM): 60%
- growth inhibition (at 100.0 µM): 83% (active)

Structure (SMILES): COc1ccc2c(Cc3c4ccccc4cc4ccccc34)cncc2c1O
- growth inhibition (at 1.2 µM): 9%
- growth inhibition (at 3.7 µM): 4%
- growth inhibition (at 11.0 µM): 25%
- growth inhibition (at 33.0 µM): 86% (active)
- growth inhibition (at 100.0 µM): 88% (active)
